Test results published in PubChem BioAssay.
The source made the active and inactive calls.

Legend:
[1] = anti-His antibody binders, primary screen, artefact control for SMM control protein annotation, biochemical, small-molecule microarray, 635 nm fluorescence (AID 1128); conditions: anti-His Alexa647 antibody binding, higher = more signal;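 further: score merges feature fluorescence with signal-to-noise for each printed compound spot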
[2] = system: Human papillomavirus type 1a E7 protein (residues 1-88); assay: HPV1a E7 small-molecule binders, primary screen, biochemical, small-molecule microarray, residues 1-88, 635 nm (AID 1129); conditions: small-molecule microarray binding, fluorescence 635 nm; higher = more signal
[3] = biological target: Focal adhesion kinase 1 (Homo sapiens) (UniProt Q05397); assay: small-molecule microarray binders of FAK, primary screen, biochemical, 635/667 nm fluorescence, BSA, DTT (AID 1130); conditions: PTK2 binding, 635 nm fluorescence, higher = more signal;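 further: composite of spot emission at 667 nm and signal to noise over triplicate slides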
Chain of Focal adhesion kinase 1 (Homo sapiens) (Q05397 whole entry, looked up): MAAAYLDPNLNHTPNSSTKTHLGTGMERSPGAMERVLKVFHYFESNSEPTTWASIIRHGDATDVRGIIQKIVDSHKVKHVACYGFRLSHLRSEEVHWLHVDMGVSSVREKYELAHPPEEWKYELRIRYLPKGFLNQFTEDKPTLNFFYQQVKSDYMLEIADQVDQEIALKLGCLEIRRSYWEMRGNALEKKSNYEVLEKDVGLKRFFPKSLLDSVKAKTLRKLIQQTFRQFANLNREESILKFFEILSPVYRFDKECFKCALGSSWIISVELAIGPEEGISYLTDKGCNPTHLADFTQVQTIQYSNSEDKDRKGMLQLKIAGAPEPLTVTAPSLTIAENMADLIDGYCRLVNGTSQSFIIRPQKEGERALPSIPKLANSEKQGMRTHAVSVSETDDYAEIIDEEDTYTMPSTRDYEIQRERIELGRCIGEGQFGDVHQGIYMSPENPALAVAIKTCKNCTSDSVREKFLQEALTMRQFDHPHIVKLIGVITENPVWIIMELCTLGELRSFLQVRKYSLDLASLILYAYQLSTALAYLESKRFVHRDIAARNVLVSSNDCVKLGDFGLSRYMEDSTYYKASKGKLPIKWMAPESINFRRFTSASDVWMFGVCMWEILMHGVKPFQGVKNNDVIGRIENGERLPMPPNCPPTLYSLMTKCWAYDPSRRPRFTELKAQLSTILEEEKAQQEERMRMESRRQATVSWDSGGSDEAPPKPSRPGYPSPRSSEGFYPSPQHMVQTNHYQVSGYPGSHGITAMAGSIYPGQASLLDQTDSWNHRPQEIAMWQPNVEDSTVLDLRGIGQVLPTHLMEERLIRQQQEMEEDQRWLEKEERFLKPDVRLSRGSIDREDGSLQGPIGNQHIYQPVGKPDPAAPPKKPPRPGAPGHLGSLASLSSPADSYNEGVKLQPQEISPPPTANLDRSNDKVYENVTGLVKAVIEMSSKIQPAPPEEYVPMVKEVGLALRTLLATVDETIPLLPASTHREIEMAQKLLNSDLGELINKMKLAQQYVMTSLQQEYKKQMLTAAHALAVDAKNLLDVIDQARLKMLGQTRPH

[4] = system: Fibrinogen (Alexa647-labelled); assay: fibrinogen binders on compound microarrays, profiling panel, artefact control for SMM control-protein annotation, biochemical, small-molecule microarray, 635/667 nm fluorescence (AID 1131); conditions: fibrinogen-A647 binding fluorescence, higher = more signal;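 further: z-score merges 667 nm fluorescence with per-spot signal-to-noise over triplicate slides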
[5] = biological target: Follistatin (Homo sapiens) (UniProt P19883); assay: follistatin binders on small-molecule microarrays, primary screen, biochemical, small-molecule microarray, 635/667 nm fluorescence (AID 1132); conditions: FST binding, 635 nm fluorescence, higher = more signal
Chain of Follistatin (Homo sapiens) (P19883 whole entry, looked up): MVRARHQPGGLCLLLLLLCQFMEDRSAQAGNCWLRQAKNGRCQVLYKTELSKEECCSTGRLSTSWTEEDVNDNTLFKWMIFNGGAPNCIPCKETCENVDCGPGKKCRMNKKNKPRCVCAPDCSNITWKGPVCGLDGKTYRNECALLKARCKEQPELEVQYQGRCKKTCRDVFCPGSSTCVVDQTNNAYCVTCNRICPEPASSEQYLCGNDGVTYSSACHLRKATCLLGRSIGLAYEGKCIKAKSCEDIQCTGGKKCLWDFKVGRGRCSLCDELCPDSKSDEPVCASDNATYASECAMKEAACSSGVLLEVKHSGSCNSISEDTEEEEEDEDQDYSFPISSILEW

[6] = biological target: Fibroblast growth factor 2 (Homo sapiens) (UniProt P09038); assay: FGF2 binders on small-molecule microarrays, primary screen, biochemical, small-molecule microarray, 635/667 nm fluorescence (AID 1133); conditions: small-molecule microarray binding, FGF2, fluorescence 635/667; higher = more signal
Chain of Fibroblast growth factor 2 (Homo sapiens) (P09038 whole entry, looked up): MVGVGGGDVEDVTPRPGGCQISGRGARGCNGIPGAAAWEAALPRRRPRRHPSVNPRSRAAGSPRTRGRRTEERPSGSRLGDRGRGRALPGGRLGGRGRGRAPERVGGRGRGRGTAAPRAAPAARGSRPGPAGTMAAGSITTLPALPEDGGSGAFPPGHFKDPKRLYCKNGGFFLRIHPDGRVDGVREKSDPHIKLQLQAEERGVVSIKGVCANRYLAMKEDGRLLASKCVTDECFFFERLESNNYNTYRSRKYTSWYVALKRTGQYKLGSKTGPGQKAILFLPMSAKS

[7] = mitochondrial membrane potential change in A549 cells, profiling panel, cell-based, JC-1 fluorescence, basal, 24 h, 100 nL (AID 1138); conditions: higher = more signal;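 further: A549 lung adenocarcinoma cells under basal conditions with no added stimulus; test concentration not given here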
[8] = system: Lefty1; assay: Lefty1 binders on small-molecule microarrays, primary screen, biochemical, small-molecule microarray, 635/667 nm fluorescence (AID 1139); conditions: small-molecule microarray binding, fluorescence 635/667; higher = more signal
[9] = system: wheat germ agglutinin (Triticum aestivum), Alexa647-labelled; assay: wheat germ agglutinin binders on compound microarrays, profiling panel, artefact control for SMM control-protein annotation, biochemical, small-molecule microarray, 635/667 nm fluorescence (AID 1140); conditions: WGA-A647 binding, 635 nm fluorescence, higher = more signal;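 further: score merges 667 nm feature emission with signal to noise over triplicate slides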
[10] = biological target: Luciferin 4-monooxygenase (Photinus pyralis) (UniProt P08659); assay: firefly luciferase enzyme inhibitors, primary screen, biochemical, luminescence, purified enzyme, 2006 set (AID 1141); conditions: SteadyGlo luminescence, 30 min, higher = more signal, called active from +8 up or from −8 down;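 further: cell-free assay with purified firefly luciferase at 100 ng per well in PBS; test concentration not given here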
Chain of Luciferin 4-monooxygenase (Photinus pyralis) (P08659 whole entry, looked up): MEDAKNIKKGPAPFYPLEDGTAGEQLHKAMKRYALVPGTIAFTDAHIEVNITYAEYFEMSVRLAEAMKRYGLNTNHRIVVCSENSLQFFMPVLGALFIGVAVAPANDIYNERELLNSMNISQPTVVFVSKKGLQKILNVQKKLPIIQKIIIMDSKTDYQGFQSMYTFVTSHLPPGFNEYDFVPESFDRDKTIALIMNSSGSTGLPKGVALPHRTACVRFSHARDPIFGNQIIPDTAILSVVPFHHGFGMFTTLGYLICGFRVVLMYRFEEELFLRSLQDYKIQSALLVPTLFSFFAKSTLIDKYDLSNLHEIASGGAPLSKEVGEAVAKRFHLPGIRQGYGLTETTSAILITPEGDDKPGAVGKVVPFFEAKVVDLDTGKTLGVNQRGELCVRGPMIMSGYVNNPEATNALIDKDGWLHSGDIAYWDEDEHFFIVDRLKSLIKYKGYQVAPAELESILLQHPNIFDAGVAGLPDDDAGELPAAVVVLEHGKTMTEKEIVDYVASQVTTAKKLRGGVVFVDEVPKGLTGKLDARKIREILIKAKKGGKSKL

[11] = system: Wnt5a (protein binding on small-molecule microarray); assay: Wnt5a binders on small-molecule microarray, primary screen, biophysical, 635/667 nm fluorescence (AID 1142); conditions: 635 nm fluorescence, higher = more signal;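 further: fluorescence read at 667 nm with signal to noise per printed feature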
[12] = cell viability in Huh7 cells, primary screen, cytotoxicity control for HCV replication inhibitor project, CellTiter-Glo luminescence, basal, 48 h (AID 1143); conditions: Huh7 HCV replicon, higher = more signal, called active from +8 up or from −8 down;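 further: Huh7 hepatoma cells carrying a hepatitis C replication reporter with no stimulus; test concentration not given here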
[13] = CREB reporter modulators without forskolin, primary screen, cell-based, PC12, CRE-LacZ reporter, unstimulated (AID 1145); conditions: no forskolin, luminescence, 4.5 h, higher = more signal, called active from +8 up or from −8 down
[14] = CREB reporter modulators under forskolin, primary screen, cell-based, PC12, CRE-LacZ reporter, forskolin-stimulated (AID 1146); conditions: luminescence, 4.5 h, higher = more signal, called active from +8 up or from −8 down;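 further: PC12 cells with 6xCRE LacZ reporter stimulated by forskolin 10 µM; beta-galactosidase reporter signal reflecting CREB driven transcription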
[15] = biological target: Streptavidin (Streptomyces avidinii) (UniProt P22629); assay: streptavidin binders on small-molecule microarray, primary screen, artefact control for SMM compound annotation, biophysical, 635/667 nm fluorescence (AID 1147); conditions: streptavidin binding, higher = more signal;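 further: signal reflects streptavidin binding to arrayed compounds as a control protein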
Chain of Streptavidin (Streptomyces avidinii) (P22629 whole entry, looked up): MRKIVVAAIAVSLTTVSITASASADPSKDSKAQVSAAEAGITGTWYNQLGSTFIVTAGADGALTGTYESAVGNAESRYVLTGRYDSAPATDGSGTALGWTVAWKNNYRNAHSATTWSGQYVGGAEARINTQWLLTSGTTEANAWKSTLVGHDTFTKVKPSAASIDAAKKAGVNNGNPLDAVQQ

[16] = small-molecule binders of probe aInhba, primary screen, biochemical, small-molecule microarray, 635/667 nm fluorescence (AID 1148); conditions: higher = more signal;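 further: score merges 667nm spot fluorescence with signal-to-noise for antibody binding to printed compounds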
[17] = biological target: Torsin-1A (Homo sapiens) (UniProt O14656); assay: torsin A binders from cell lysate, primary screen, small-molecule microarray, wild-type, 635/667 nm (AID 1149); conditions: COS7 hTOR1A-WT lysate, 635 nm fluorescence, higher = more signal
Chain of Torsin-1A (Homo sapiens) (O14656 whole entry, looked up): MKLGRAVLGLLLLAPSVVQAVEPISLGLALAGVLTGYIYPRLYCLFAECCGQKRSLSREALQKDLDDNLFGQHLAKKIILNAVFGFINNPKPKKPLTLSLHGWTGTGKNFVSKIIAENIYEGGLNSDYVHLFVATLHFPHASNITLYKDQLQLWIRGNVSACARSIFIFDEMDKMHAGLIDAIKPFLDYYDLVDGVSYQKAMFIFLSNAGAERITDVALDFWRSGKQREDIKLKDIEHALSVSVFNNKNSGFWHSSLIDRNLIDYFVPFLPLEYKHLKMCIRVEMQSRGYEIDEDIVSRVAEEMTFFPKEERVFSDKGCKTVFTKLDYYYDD

[18] = biological target: Torsin-1A (Homo sapiens) (UniProt O14656); assay: small-molecule binders of mutant TOR1A in lysate, primary screen, cell lysate, small-molecule microarray, COS7 lysate, 635/667 nm fluorescence (AID 1150); conditions: COS7 hTOR1A mutant lysate, 635 nm fluorescence, higher = more signal;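 further: score pools 667 nm emission and signal to noise measuring lysate protein binding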
[19] = system: Sonic hedgehog protein (Shh); assay: small-molecule binders of Shh protein, primary screen, biochemical, small-molecule microarray, 635/667 nm fluorescence (AID 1151); conditions: small-molecule microarray binding, 635 nm fluorescence; higher = more signal;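 further: Shh protein binding to compounds spotted on small-molecule microarray slides; score combines spot fluorescence intensity with signal-to-noise across triplicate slides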

Structure (SMILES)	composite z-score [1]	composite z-score [2]	composite z-score [3]	composite z-score [4]	composite z-score [5]	composite z-score [6]	z-score [7]	composite z-score [8]	composite z-score [9]	z-score [10]	composite z-score [11]	z-score [12]	z-score [13]	z-score [14]	composite z-score [15]	composite z-score [16]	composite z-score [17]	composite z-score [18]	composite z-score [19]
Cc1ccc(S(=O)(=O)c2cc3oc2CC[C@@H](CO)NC(=O)N(C)Cc2cn(nn2)C[C@H](Cc2ccccc2)NC3=O)cc1	3.02	-0.157	2.07	0.814	-0.0009	0.108	1.95	-0.442	-0.0961	-1.53 (inactive)	-0.0319	-0.0124 (inactive)	-0.332 (inactive)	-0.58 (inactive)	-0.183	-0.0335	0.285	0.501	0.0007
C=C(COC)/C(=C/C[C@@H](OC(=O)c1ccncc1)c1ccc(OCCO)cc1)c1cc(C(=O)OC)ccc1OC	2.06	1.21	1.21	0.791	0.59	0.334	2.2	0.716	1.3	-2.22 (inactive)	0.147	-2.43 (inactive)	9.09 (active)	-2.02 (inactive)	1.14	0.0212	1.06	0.838	0.811
CCCNC(=O)[C@@H]1c2ccccc2C(=O)N(Cc2cc(F)cc(C(F)(F)F)c2)[C@H]1c1ccc(CO)cc1	2.1	1.14	0.674	0.62	1.41	0.587	1.74	1.58	0.628	-0.747 (inactive)	0.411	-2.08 (inactive)	-0.529 (inactive)	-1.53 (inactive)	0.568	0.157	0.528	0.457	1.93
O=[N+]([O-])c1ccc(C[n+]2ccc3ccc(O)cc3c2)o1	0.0131	0.275	0.326	0.596	1.04	0.227	1.25	0.392	1.12	-2 (inactive)	0.465	-0.893 (inactive)	-0.815 (inactive)	-1.3 (inactive)	1.29	0.0857	0.244	1.07	0.841
COc1ccc(CCNC(=O)[C@@]2(c3ccc([N+](=O)[O-])cc3)CC(=O)N(C(C)C)[C@@H]2c2ccc(CO)cc2)cc1	-0.601	-0.622	-0.637	-2.13	-0.669	-0.848	0.774	-2.2	-0.81	-0.939 (inactive)	-0.326	-3.13 (inactive)	0.0909 (inactive)	-1.25 (inactive)	-0.698	-0.255	-1.09	-0.87	-0.775
CO[C@@H]1COC(=O)[C@@H]2CCCN2C(=O)CC=C[C@@H](C)[C@H](OC)COC(=O)[C@@H]2CCCN2C(=O)CC=C[C@H]1C	-0.775	-1.7	-0.191	-1.15	1.34	1.58	1.01	1.31	-0.949	-1.44 (inactive)	-0.137	-0.381 (inactive)	-0.292 (inactive)	-0.559 (inactive)	-0.613	-0.179	0.985	0.306	2.1
O=C(NCc1ccccc1)[C@@]1(CCS(=O)(=O)c2ccccc2)COC(c2ccc(OCCCO)cc2)=N1	3.16	1.26	0.79	0.869	0.354	-0.376	0.959	-0.278	1.49	-1.42 (inactive)	0.23	-3.07 (inactive)	-0.137 (inactive)	-2.67 (inactive)	2	0.281	0.911	0.576	0.331
CCN1C(C)=C(C(=O)OC)[C@@H](c2ccccc2)N2C(=O)[C@](O)(C(=O)OC)[C@@H](c3ccccc3)C(C(=O)c3ccccc3)=C12	0.0774	0.778	0.0079	0.983	0.411	0.411	1.58	0.717	0.593	-1.2 (inactive)	0.271	-1.49 (inactive)	1.55 (inactive)	0.214 (inactive)	0.0306	-0.0552	0.5	0.269	0.473
C=C[C@H](OC)[C@@H](OC(=O)Nc1ccc(SC)cc1)c1ccc(OC)c(O)c1	-0.548	-0.19	-0.0802	-0.666	-0.466	-0.896	0.52	-0.541	-1.51	-2.18 (inactive)	-0.29	-0.0203 (inactive)	-0.113 (inactive)	-1.26 (inactive)	-1.28	-0.128	-0.678	0.157	0.417
